The text below walks through data of PubChem BioAssay.

Active and inactive are the calls of the source.

The nature of assay [1]: optical density shifts of acrAB sulA E. coli – strain DRC41, OD650, 48 h, E. coli filamentation inducer project, primary screen (AID 1152).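 Note: E. coli MC1000 strain DRC41 lacking acrAB efflux pump and sulA.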 The conditions noted are these: higher = more signal, called active from +8 up or from −8 down.
Assay [2] in a line: probe aLefty1 binding on compound microarray – biochemical, small-molecule microarray, 635/667 nm fluorescence, primary screen (AID 1153).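 Note: score merges spot fluorescence with signal-to-noise ratio from the scanned slide images.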 To be noted: higher = more signal.
Assay [3] in a line: plasmodial surface anion channel blockers, osmotic lysis – cell-based, P. falciparum Indochina, OD700, 1 h, primary screen (AID 1154). The conditions noted are these: P. falciparum Indochina infected RBC osmotic lysis, higher = more signal, called active from +8 up or from −8 down.
Assay [4] can be described thus: plasmodial surface anion channel blockers, osmotic lysis – cell-based, P. falciparum Indochina, OD700, 2 h, primary screen (AID 1155).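 Note: lysis reports solute entry through the parasite surface anion channel PSAC.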 The conditions noted are these: P. falciparum Indochina infected erythrocytes, higher = more signal, called active from +8 up or from −8 down.
The nature of assay [5]: changes in parasitized red cell lysis, either direction – P. falciparum Indochina, OD700, 3 h, PSAC antagonist project, primary screen (AID 1156). The conditions noted are these: P. falciparum-infected erythrocytes, osmotic lysis, higher = more signal, called active from +8 up or from −8 down.
A short description of assay [6]: plasmodial surface anion channel blockers, osmotic lysis – cell-based, P. falciparum Indochina, OD700, 18 h, primary screen (AID 1157). To be noted: P. falciparum Indochina infected erythrocytes, osmotic lysis OD700, 18 h; higher = more signal, called active from +8 up or from −8 down.
Assay [7] is described as follows: S6 kinase pathway phospho-S6 level changes – cell-based, A549, cytoblot, luminescence, serum-stimulated, primary screen (AID 1158).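 Note: serum-stimulated A549 lung adenocarcinoma cells; signal is phosphorylated S6 detected by cytoblot immunostaining with HRP secondary.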 To be noted: 5 h, higher = more signal.
Assay [8] addresses NADPH oxidase 2 (Homo sapiens) (UniProt P04839). Description: compounds shifting NOX2 Amplex Red fluorescence – cell-based, HEK293-NOX2, PMA-stimulated, NOX inhibitor project, primary screen (AID 1159). Note: test concentration not given here. The conditions noted are these: 45 min, higher = more signal, called active from +8 up or from −8 down.
Assay [9] concerns the target NADPH oxidase 4 (Homo sapiens) (UniProt Q9NPH5). Description: compounds shifting NOX4 Amplex Red fluorescence – cell-based, HEK293-NOX4, tetracycline-induced, NOX inhibitor project, primary screen (AID 1160). To be noted: HEK293-NOX4, Amplex Red H2O2 fluorescence, 45 min; higher = more signal, called active from +8 up or from −8 down.
Assay [10] deals with NADPH oxidase 5 (Homo sapiens) (UniProt Q96PH1). Description: compounds shifting NOX5 Amplex Red fluorescence – cell-based, HEK293-NOX5, NOX inhibitor project, primary screen (AID 1161). The conditions noted are these: HEK293-NOX5, ionomycin, 45 min, higher = more signal.
A short description of assay [11]: compound effects on lung adenocarcinoma cell viability – A549, calcein-AM fluorescence, 48 h, basal, profiling panel (AID 1162). Note: test concentration not given here. To be noted: higher = more signal.
The nature of assay [12]: compound effects on differentiated 3T3-L1 adipocyte viability – cell-based, 3T3-L1 adipocytes, calcein-AM fluorescence, 48 h, basal, profiling panel (AID 1163). Note: test concentration not given here. To be noted: 3T3-L1 adipocytes viability, higher = more signal.
Assay [13] can be described thus: compound effects on hepatocellular carcinoma cell viability – HepG2, calcein-AM fluorescence, 48 h, basal, profiling panel (AID 1164). Note: test concentration not given here. The conditions noted are these: higher = more signal.
Assay [14] can be described thus: compound effects on multiple myeloma cell viability – MM1S, calcein-AM fluorescence, 48 h, basal, profiling panel (AID 1165). Note: test concentration not given here. The conditions noted are these: higher = more signal.
Assay [15] in a line: calcein-AM signal in unstimulated myeloma cells – cell-based, calcein-AM fluorescence, 48 h, PK04 Diversity Set, profiling panel (AID 1166).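 Note: cells grown under basal conditions without added stimulus; test concentration not given here.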 To be noted: RPMI8226 myeloma viability, higher = more signal.
Assay [16] can be described thus: JC-1 mitochondrial signal, unstimulated HepG2 cells – cell-based, JC-1 fluorescence, 24 h, 100 nL compound, profiling panel (AID 1167). Note: test concentration not given here. To be noted: HepG2 mitochondrial potential, higher = more signal.
Assay [17] is described as follows: JC-1 mitochondrial signal, unstimulated adipocytes – cell-based, JC-1 fluorescence, 3T3-L1 adipocytes, 24 h, 100 nL compound, profiling panel (AID 1168). Note: test concentration not given here. The conditions noted are these: JC-1 mitochondrial fluorescence, higher = more signal, called active from +8 up or from −8 down.
A short description of assay [18]: JC-1 mitochondrial signal, unstimulated myeloma cells – cell-based, JC-1 fluorescence, RPMI8226, 24 h, 100 nL compound, profiling panel (AID 1169). Note: test concentration not given here. To be noted: JC-1 mitochondrial potential fluorescence, higher = more signal.
A short description of assay [19]: JC-1 mitochondrial signal, unstimulated MM1S myeloma – cell-based, JC-1 fluorescence, 24 h, 100 nL compound, profiling panel (AID 1170). Note: test concentration not given here. The conditions noted are these: MM1S mitochondrial potential, higher = more signal.
Assay [20] can be described thus: resazurin metabolic signal in A549 cells – cell-based, resazurin fluorescence, 24 h, PK04 Diversity Set, profiling panel (AID 1171). Note: test concentration not given here. To be noted: A549 viability, higher = more signal, called active from +8 up or from −8 down. Background: The colour change of resazurin is a common sign of viable cells or microbes.

NADPH oxidase 5 (Homo sapiens), sequence (Q96PH1 whole entry, looked up): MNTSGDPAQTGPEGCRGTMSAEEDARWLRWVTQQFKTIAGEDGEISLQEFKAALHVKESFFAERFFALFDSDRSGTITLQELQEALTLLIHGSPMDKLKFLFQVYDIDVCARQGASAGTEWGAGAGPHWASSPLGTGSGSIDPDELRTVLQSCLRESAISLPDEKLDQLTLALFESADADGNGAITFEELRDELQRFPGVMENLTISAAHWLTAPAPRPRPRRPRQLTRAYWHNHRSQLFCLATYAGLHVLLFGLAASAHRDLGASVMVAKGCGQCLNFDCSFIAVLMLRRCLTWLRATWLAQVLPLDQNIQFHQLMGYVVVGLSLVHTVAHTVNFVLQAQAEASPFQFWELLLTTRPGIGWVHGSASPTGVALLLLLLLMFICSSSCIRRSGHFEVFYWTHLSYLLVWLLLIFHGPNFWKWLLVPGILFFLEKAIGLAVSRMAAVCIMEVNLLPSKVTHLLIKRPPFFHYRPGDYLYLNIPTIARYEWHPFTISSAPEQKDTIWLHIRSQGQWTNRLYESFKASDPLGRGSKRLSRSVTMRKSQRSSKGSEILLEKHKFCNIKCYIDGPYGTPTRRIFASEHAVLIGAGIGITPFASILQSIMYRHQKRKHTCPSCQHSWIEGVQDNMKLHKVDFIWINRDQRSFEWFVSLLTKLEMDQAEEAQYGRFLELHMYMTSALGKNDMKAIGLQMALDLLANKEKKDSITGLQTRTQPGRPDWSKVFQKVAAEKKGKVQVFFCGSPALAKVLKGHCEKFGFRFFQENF
NADPH oxidase 4 (Homo sapiens), sequence (Q9NPH5 whole entry, looked up): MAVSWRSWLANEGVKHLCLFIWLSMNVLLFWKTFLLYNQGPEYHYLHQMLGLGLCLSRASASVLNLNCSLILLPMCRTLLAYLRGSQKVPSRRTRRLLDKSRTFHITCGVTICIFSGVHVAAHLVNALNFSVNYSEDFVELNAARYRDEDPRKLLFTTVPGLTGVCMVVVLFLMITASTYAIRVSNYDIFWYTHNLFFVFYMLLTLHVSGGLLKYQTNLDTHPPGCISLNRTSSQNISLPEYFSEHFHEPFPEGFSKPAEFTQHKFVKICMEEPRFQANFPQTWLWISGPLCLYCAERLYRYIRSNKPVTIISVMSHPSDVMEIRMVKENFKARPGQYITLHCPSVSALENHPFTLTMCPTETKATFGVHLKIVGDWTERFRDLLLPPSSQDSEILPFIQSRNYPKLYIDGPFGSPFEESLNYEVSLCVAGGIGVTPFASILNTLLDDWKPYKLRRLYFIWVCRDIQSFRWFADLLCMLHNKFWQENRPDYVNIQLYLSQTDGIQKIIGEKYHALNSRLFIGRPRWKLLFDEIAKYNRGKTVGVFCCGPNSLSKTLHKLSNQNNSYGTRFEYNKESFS
NADPH oxidase 2 (Homo sapiens), sequence (P04839 whole entry, looked up): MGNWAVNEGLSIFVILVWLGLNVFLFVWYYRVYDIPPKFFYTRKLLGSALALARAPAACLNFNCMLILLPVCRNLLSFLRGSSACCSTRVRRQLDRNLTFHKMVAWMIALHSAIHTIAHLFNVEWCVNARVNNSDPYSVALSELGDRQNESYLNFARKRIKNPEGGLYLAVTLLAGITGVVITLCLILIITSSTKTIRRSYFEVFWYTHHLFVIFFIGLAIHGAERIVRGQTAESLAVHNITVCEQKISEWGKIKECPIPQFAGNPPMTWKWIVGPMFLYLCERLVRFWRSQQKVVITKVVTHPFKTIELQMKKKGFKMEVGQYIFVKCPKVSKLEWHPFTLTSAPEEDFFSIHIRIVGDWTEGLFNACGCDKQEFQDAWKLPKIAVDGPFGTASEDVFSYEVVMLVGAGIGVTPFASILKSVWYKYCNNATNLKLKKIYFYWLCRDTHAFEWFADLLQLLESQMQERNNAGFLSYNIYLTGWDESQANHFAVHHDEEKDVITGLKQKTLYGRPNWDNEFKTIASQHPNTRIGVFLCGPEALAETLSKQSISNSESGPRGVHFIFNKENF

For `N#Cc1ccc(C(O)C2C=CC3C(=O)N(c4ccccc4)C(=O)C3N2Nc2ccccc2F)cc1` (stereo not given), the z-score in assay [1] is 0.55 (inactive); in assay [3], 3.98 (inactive); in assay [4], -0.245 (inactive); in assay [5], -0.246 (inactive); in assay [6] it was -0.616 (inactive); in assay [7], 0.179. The z-score is -1.82 (inactive) in assay [8]; -3.54 (inactive) in assay [9]; -2.02 in assay [10]; 0.545 in [11]; -1.05 in assay [12]; -0.245 in assay [13]. The z-score was 0.755 in assay [14]; -0.406 in [15]; -0.776 in assay [16]; -0.872 (inactive) in assay [17]; 0.585 in assay [18]; -0.0841 in assay [19]. Further, in [20], the z-score was 0.0801 (inactive). For the same compound, the composite z-score in assay [2] worked out at 0.149.

Consider `COc1ccc([C@H]2C[C@H]3C(Br)=C[C@@]2(CO)C(=O)[C@]32CO2)cc1`, for which the z-score in assay [1] was -0.532 (inactive); in assay [3] it was -0.0473 (inactive); in [4] it was 0.316 (inactive); in assay [5], -0.231 (inactive); in assay [6], -0.039 (inactive); in [7], -0.578. Further, the z-score in assay [8] is 0.24 (inactive); in assay [9], 0.624 (inactive); in assay [10], -0.268; in assay [11] it was -0.0583; in assay [12] it was -0.335; in [13] it was -0.898. The z-score was -2.71 in assay [14]; -0.106 in assay [15]; -2.76 in assay [16]; 0.134 (inactive) in assay [17]; -0.401 in [18]; -1.09 in assay [19]. The z-score in assay [20] was 0.417 (inactive). Further, the composite z-score in [2] was -0.144.

Turning to `COc1cc(CO)cc(I)c1O[C@H]1C=C(C(=O)NCCO)C[C@@H](NC[C@@H]2CCCO2)[C@@H]1O`, the z-score in assay [1] was 2.35 (inactive); in assay [3], 3.81 (inactive); in assay [4] it was 0.585 (inactive); in [5], 1.4 (inactive); in assay [6], 0.303 (inactive); in assay [7] it was 0.687. The z-score is -0.144 (inactive) in assay [8]; 0.492 (inactive) in assay [9]; -0.0544 in assay [10]; 1 in assay [11]; -0.134 in [12]; 0.7 in assay [13]. Also, the z-score in assay [14] is 0.583; in assay [15], 0.327; in assay [16], 0.65; in assay [17] it was 0.239 (inactive); in assay [18], -0.18; in [19], -1.9. Besides, the z-score in assay [20] was 0.222 (inactive). Further, the composite z-score in assay [2] is -0.0075.

Regarding `CO[C@H]1O[C@H](CO)[C@@H](OC(=O)Nc2ccccc2-c2ccccc2)[C@H](OC(=O)Nc2ccccc2-c2ccccc2)[C@@H]1OC(=O)Nc1ccccc1-c1ccccc1`, the z-score in [1] is 1.23 (inactive); in assay [3], 1.79 (inactive); in assay [4], 1.44 (inactive); in [5], 0.552 (inactive); in assay [6] it was 0.938 (inactive); in assay [7], -0.296. For the same compound, the z-score is 2.02 (inactive) in [8]; 0.114 (inactive) in assay [9]; -0.114 in [10]; -0.378 in assay [11]; 0.159 in [12]; -0.0639 in assay [13]. The z-score in assay [14] was -0.857; in [15] it was -1.24; in assay [16], 0.0618; in [17] it was 1.6 (inactive); in assay [18] it was -0.194; in [19], 1.33. Besides, the z-score in [20] was -0.387 (inactive). In addition, the composite z-score in assay [2] amounted to 0.407.

For the compound `CC(C)CCC[C@@H](C)[C@H]1CC[C@@]2(C)C3=C(CC[C@]12C)[C@@]1(C)CC[C@H](OC(=O)c2ccc(C(F)(F)F)nc2)C(C)(C)C1CC3` (stereo not given in full), the z-score in [1] was 3.47 (inactive); in assay [3], -1.05 (inactive); in assay [4] it was -0.693 (inactive); in [5], 0.103 (inactive); in [6], -2.61 (inactive); in [7] it was 2.5. Further, the z-score in assay [8] is -0.971 (inactive); in [9] it was 0.129 (inactive); in assay [10] it was 0.933; in [11] it was 0.351; in assay [12] it was 0.806; in assay [13], 0.717. Also, the z-score is 0.18 in assay [14]; 0.79 in assay [15]; 0.726 in assay [16]; -0.215 (inactive) in assay [17]; 0.483 in assay [18]; -0.263 in assay [19]. For the same compound, the z-score in assay [20] is -0.0879 (inactive). This compound displayed a composite z-score in [2] of -0.155.

As for `COc1ccc(CCNC(=O)[C@@]2(c3ccc([N+](=O)[O-])cc3)CC(=O)N(CC34CC5CC(CC(C5)C3)C4)[C@@H]2c2ccc(CO)cc2I)cc1`, the z-score in assay [1] was 0.655 (inactive); in assay [3], 16.3 (active); in assay [4] it was 3.25 (inactive); in assay [5], 3.61 (inactive); in assay [6] it was 0.838 (inactive); in assay [7], 3.37. The z-score is 0.675 (inactive) in assay [8]; -4.2 (inactive) in assay [9]; -3.66 in assay [10]; -0.68 in assay [11]; 0.475 in assay [12]; -1.36 in assay [13]. Also, the z-score was -2.44 in assay [14]; -3.68 in assay [15]; 2 in [16]; 0.1 (inactive) in [17]; -0.973 in assay [18]; -0.571 in assay [19]. Also, the z-score in assay [20] was -2.16 (inactive). The composite z-score in assay [2] is -0.223.

Consider `COC(=O)c1c2oc(c1C(=O)OC)C(=O)N[C@@H](C(C)C)Cn1cc(nn1)C1(CCCCC1)NC(=O)N[C@H](CO)CC2`, for which the z-score in assay [1] was 2.15 (inactive); in assay [3] it was 1.1 (inactive); in assay [4] it was 0.782 (inactive); in assay [5], 0.144 (inactive); in assay [6], 0.36 (inactive); in assay [7], 0.223. Besides, the z-score in assay [8] is 0.644 (inactive); in assay [9] it was 0.758 (inactive); in assay [10] it was -0.124; in [11], 1.31; in assay [12] it was -0.32; in [13], 0.0744. Also, the z-score was -0.11 in assay [14]; 0.823 in [15]; 1.62 in [16]; 0.024 (inactive) in assay [17]; -0.159 in assay [18]; 0.3 in [19]. In [20], the z-score was 1.15 (inactive). For the same compound, in assay [2], the composite z-score is -0.146.

In the case of `C=C(CCCC)/C(=C/C[C@@H](OC(C)=O)c1cccc(OCCO)c1)c1cnc2ccccc2c1`, the z-score is 0.776 (inactive) in [1]; 23.6 (active) in assay [3]; 6.35 (inactive) in [4]; 2.48 (inactive) in [5]; 1.51 (inactive) in assay [6]; 0.237 in assay [7]. Moreover, the z-score in assay [8] is -2.25 (inactive); in assay [9] it was -0.934 (inactive); in [10], -2.22; in [11], 0.238; in assay [12] it was 1.3; in assay [13], -0.0152. Besides, the z-score was -1.47 in assay [14]; -2.31 in [15]; 2.23 in assay [16]; -2 (inactive) in [17]; -0.423 in assay [18]; -0.714 in assay [19]. In addition, the z-score in assay [20] is 0.329 (inactive). The composite z-score in assay [2] amounted to 0.201.

`CC1CC/C=C\[C@H]2OC34C=CCN(Cc5ccccc5)C(=O)[C@H]3N(C(C)CO)C(=O)[C@@H]4C2C(=O)O1` (stereo not given in full): the z-score was 0.537 (inactive) in [1]; 0.16 (inactive) in assay [3]; 0.365 (inactive) in assay [4]; 1.8 (inactive) in assay [5]; 0.425 (inactive) in assay [6]; -0.0395 in assay [7]. The z-score in assay [8] was 0.799 (inactive); in [9], -0.657 (inactive); in [10] it was 1.27; in assay [11], 0.278; in assay [12] it was -0.979; in assay [13] it was 0.679. Also, the z-score was 0.998 in assay [14]; -0.182 in assay [15]; 0.554 in assay [16]; 0.219 (inactive) in assay [17]; 1.11 in assay [18]; 0.741 in [19]. The z-score in assay [20] was 0.418 (inactive). Also, the composite z-score in assay [2] was -0.0984.
